# From article PMC7862700, “An all-to-all approach to the identification of sequence-specific readers for epigenetic DNA modifications on cytosine”
# Columns and labels:
# Test in all cases: DAPPL (digital affinity profiling via proximity ligation, sequencing); 10 mM Tris-HCl pH 7.5, 50 mM NaCl, 1 mM DTT, 4% glycerol, room temperature, 30 min; GST-TFs on glutathione beads, 16-mer random dsDNA library, 0.1% formaldehyde crosslink after washing; high values mean tight binding
# Details in all cases: protein: recombinant; tags: N-terminal GST; dsDNA, one strand shown
# FLI1 = target: T1, FLI1 (Homo sapiens, UniProt Q01543 1-452)
# T1 sequence: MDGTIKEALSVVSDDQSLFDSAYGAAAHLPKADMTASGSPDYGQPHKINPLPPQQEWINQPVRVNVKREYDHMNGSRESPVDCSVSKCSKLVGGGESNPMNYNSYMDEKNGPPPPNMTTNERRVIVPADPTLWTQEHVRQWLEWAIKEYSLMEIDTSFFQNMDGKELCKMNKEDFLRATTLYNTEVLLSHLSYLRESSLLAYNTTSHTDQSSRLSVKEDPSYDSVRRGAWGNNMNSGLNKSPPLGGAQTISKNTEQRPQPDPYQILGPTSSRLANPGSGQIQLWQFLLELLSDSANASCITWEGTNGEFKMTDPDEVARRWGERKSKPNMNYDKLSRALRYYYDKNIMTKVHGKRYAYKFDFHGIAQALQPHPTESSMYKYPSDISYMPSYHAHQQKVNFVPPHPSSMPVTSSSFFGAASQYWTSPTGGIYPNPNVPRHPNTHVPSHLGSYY
# How it was run: (§1)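 Binding signal is each hexamer's read frequency for a factor divided by its frequency in the tag-only sample. The factors were GST-fused human transcription factors from yeast, captured on glutathione beads, DNA-barcoded and pooled with that sample. Pools were incubated with 200 nmole of a random double-stranded 16-mer DNA library in Tris/NaCl/DTT/glycerol buffer at room temperature for 30 min, then washed, crosslinked with 0.1% formaldehyde, proximity-ligated with BsaI/T4 ligase (1 h, 37 °C), PCR-amplified and sequenced on an Illumina NextSeq500.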
# ELK1 = target: T2, ELK1 (Homo sapiens, UniProt P19419 1-428)
# T2 sequence: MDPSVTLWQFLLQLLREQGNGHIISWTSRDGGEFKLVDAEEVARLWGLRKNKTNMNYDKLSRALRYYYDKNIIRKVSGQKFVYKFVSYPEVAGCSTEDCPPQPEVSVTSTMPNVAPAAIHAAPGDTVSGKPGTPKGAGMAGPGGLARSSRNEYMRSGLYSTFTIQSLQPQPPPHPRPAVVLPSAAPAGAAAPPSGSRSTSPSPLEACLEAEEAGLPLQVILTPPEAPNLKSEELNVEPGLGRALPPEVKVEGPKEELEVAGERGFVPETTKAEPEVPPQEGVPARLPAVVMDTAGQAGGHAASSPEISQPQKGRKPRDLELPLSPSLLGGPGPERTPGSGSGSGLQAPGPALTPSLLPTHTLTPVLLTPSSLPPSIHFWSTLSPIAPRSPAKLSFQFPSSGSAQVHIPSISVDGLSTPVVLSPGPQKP
# How it was run: as §1
# GABPA = target: T3, GABPA (Homo sapiens, UniProt Q06546 1-454)
# T3 sequence: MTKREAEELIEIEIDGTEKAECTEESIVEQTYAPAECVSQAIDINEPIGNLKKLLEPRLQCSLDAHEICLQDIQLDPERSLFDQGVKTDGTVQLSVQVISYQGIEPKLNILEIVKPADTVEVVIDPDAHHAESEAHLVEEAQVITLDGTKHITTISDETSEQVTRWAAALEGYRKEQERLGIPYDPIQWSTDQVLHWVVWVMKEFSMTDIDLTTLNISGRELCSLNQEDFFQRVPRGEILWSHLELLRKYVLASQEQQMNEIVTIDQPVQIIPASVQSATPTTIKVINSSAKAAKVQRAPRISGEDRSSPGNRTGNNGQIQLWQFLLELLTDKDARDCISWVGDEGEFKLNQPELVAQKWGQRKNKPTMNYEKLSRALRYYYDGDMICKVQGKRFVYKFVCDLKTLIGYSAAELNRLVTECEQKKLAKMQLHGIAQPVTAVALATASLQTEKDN
# How it was run: as §1
# ERG = target: T4, ERG (Homo sapiens, UniProt P11308 1-479)
# T4 sequence: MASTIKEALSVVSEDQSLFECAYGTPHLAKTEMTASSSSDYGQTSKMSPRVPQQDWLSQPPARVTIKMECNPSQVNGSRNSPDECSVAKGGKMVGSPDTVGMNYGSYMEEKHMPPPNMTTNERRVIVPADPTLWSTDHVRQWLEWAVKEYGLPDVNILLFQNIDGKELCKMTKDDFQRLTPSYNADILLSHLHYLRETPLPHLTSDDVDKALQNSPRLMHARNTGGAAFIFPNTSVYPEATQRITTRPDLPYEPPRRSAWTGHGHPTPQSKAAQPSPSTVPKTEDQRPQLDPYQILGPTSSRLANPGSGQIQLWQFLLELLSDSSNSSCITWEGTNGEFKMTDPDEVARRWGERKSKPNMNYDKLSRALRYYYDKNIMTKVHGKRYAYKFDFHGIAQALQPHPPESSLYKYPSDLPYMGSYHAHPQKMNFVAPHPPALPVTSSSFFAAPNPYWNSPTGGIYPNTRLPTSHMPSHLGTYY
# How it was run: as §1
# ELF1 = ELF1 (Homo sapiens, UniProt P32519 1-619)
# How it was run: as §1
# EHF = target: T5, EHF (Homo sapiens, UniProt Q9NZC4 1-300)
# T5 sequence: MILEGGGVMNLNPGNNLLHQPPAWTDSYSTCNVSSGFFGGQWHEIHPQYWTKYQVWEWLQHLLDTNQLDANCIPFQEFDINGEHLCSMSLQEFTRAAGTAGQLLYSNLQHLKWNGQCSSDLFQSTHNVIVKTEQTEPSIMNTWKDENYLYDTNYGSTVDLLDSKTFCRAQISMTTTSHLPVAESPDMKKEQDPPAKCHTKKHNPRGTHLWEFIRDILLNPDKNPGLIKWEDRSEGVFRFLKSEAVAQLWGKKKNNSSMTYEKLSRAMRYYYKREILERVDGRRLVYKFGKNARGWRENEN
# How it was run: as §1
# SPI1 = SPI1 (Homo sapiens, UniProt P17947 1-270)
# How it was run: as §1
# SPIB = SPIB (Homo sapiens, UniProt Q01892 1-262)
# How it was run: as §1
# ELK3 = target: T6, ELK3 (Homo sapiens, UniProt P41970 1-407)
# T6 sequence: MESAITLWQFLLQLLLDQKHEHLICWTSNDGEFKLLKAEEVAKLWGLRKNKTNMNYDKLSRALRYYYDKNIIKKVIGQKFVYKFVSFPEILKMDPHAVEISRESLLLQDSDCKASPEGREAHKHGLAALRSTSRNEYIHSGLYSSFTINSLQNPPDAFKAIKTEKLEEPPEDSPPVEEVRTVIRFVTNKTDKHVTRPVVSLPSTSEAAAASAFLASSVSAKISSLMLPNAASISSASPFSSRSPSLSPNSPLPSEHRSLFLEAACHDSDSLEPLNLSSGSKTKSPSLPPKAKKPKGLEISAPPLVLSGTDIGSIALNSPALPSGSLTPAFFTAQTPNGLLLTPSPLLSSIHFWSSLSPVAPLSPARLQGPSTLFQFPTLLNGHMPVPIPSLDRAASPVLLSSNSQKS
# How it was run: as §1
# SPIB, sequence (Q01892 whole entry): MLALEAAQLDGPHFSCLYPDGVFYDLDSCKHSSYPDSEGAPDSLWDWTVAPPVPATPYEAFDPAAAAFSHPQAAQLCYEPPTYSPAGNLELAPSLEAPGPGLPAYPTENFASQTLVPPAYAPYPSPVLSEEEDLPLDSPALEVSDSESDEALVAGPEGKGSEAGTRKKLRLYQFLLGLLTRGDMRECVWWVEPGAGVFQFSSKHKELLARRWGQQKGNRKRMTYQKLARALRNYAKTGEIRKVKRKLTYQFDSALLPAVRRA
# ELF1, sequence (P32519 whole entry): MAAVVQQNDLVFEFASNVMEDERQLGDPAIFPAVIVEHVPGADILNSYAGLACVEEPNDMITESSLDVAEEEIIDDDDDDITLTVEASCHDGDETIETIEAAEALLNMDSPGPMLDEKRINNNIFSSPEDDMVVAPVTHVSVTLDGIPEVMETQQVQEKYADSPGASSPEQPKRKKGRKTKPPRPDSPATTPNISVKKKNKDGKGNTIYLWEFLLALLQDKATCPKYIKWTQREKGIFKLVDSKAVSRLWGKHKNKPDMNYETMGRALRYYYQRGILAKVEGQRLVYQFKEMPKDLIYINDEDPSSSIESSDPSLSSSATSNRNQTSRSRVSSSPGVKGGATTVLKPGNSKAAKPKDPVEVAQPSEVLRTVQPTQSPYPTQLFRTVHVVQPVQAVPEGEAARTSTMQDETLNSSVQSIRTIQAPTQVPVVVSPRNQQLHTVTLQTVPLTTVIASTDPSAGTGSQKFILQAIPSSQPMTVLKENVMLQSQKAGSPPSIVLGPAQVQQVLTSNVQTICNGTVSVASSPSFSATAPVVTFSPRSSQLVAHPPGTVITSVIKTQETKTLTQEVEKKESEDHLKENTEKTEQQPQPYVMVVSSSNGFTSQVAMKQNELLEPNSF
sequence,measurement,setting,value
AAGAAC,binding signal,FLI1,"1.13 fold enrichment (6-mer frequency, TF over GST control)"
same,binding signal,ELK1,"1.18 fold enrichment (6-mer frequency, TF over GST control)"
same,binding signal,GABPA,"1.15 fold enrichment (6-mer frequency, TF over GST control)"
same,binding signal,ERG,"1.22 fold enrichment (6-mer frequency, TF over GST control)"
same,binding signal,ELF1,"1.17 fold enrichment (6-mer frequency, TF over GST control)"
same,binding signal,EHF,"1.24 fold enrichment (6-mer frequency, TF over GST control)"
same,binding signal,SPI1,"1.14 fold enrichment (6-mer frequency, TF over GST control)"
same,binding signal,SPIB,"1.05 fold enrichment (6-mer frequency, TF over GST control)"
same,binding signal,ELK3,"1.24 fold enrichment (6-mer frequency, TF over GST control)"
